Data taken from PubChem BioAssay AID589 (National Center for Advancing Translational Sciences (NCATS), 2007).
Out of some 59,000 compounds screened, about 6,200 (11%) were called active. About 9% were inconclusive and are not listed. No stated cut-off is given here; in the data, active means max dye-equivalent concentration above about 10 nM; inconclusive means mostly about 1.1 nM to 9.6 nM; inactive means weaker than that. The sample as a whole holds a higher share of actives than the screen did.

Assay: qHTS Assay for Spectroscopic Profiling in 4-MU Spectral Region
Conditions: compound autofluorescence, 340/450 nm, 4-MU equivalents; hits give high values
Source text: NIH Molecular Libraries Screening Centers Network [MLSCN] NIH Chemical Genomics Center [NCGC] […] Occasionally, the artifactual effect may originate from the compounds own spectral or other biophysical properties which generally tend to track its assay concentration. Pre-screening/profiling the library with respect to the compounds spectral properties should help one exclude false positives early on. While the most informative fluorescent profiling data set is obtained by performing a full excitation and emission scan of each well by using a monochromator-based plate reader, such an approach is practical only on a very limited scale as scanning each well requires long time. An alternative approach, applied here, is to perform plate reader scans using selected excitation and emission wavelength pairs to generate a multidimensional relational database that correlates compound concentration and the respective relative fluorescence intensity at a given wavelength set. A standard curve of 4-methylumbelliferone (4-MU) present on each plate as six-point concentration series, was used to compute a normalized fluorescence response, termed dye-equivalent concentration, for each compound at each concentration.
NCGC Assay Protocol Summary: Buffer: 100 mM Tris buffer, pH 8.0 Dye standard plate: The wells in columns 1 through 4 of a Kalypsys polypropylene 1536-well compound plate were filled with standard solutions of fluorophore corresponding to the spectral region of interest. Solutions of 4-MU were placed in the following wells: A1, B1: 3 mM, A2, B2: 300 uM, A3, B3: 30 uM, A4, B4: zero (DMSO), C1, D1: 3 uM, C2, D2: 900 nM, C3, D3: 300 nM, C4, D4: zero (DMSO). Assay Steps: Six uL of buffer were dispensed to 1536-well Greiner black plates. Compounds and dye standards (23 nL) were transferred via Kalypsys PinTool. The plates were incubated for 15 min at room temperature, and then read on ViewLux (Perkin-Elmer) High-throughput CCD imager using 340 nm and 450 nm excitation and emission filter set. Keywords: NIH Roadmap, MLSCN, MLI, MLSMR, qHTS, NCGC, Fluorescent Profiling, 4MU, 4-MU
With `CCOC(=O)c1ccc(CS(=O)c2ccc(Cl)cc2)o1` (configuration not stated) the max dye-equivalent concentration was “inactive”.
For `Cc1cc(OCC(=O)O)c(Cl)cc1Cl`, the max dye-equivalent concentration was “inactive”.
For `Cn1c(=O)n(C)c(=O)n(CC(=O)N2CCCCC2)c1=O`, the max dye-equivalent concentration was “inactive”.
For `O=c1cnc2cnc(Nc3ccccc3)nc2n1Cc1ccc(F)cc1`, the max dye-equivalent concentration was “inactive”.
For `CCCc1[nH]nc2c1C(c1c(C)nn(-c3ccccc3)c1Cl)C(C#N)=C(N)O2` (configuration not stated), the max dye-equivalent concentration was “inactive”.
For `O=C(NCc1cn2ccsc2n1)Nc1cccc(Cl)c1`, the max dye-equivalent concentration was “inactive”.
With `CCOC(=O)c1cc2n(c1N)-c1ccccc1C2=O` the max dye-equivalent concentration was “inactive”.
In the case of `COc1ccc(N2CCN(C(c3cc4ccc(C)cc4[nH]c3=O)c3nnnn3C3CCCC3)CC2)cc1` (configuration not stated), the max dye-equivalent concentration is reported as “inactive”.
In the case of `Cc1ccc(NC(=O)C2CCCN(S(=O)(=O)c3c(C)noc3C)C2)c(C)c1` (configuration not stated), the max dye-equivalent concentration is reported as “inactive”.
For `Cc1ccc(-c2c3c(=O)n(C)c(=O)n(C)c3cn2-n2cnnc2)cc1`, the max dye-equivalent concentration was “inactive”.
With `CN(C)CCCNc1c2c(c(C#N)c3nc4ccccc4n13)CCC2` the max dye-equivalent concentration was 98 nM (active).
In the case of `COc1ccccc1Nc1ncc(C(C)=O)c(C)n1`, the max dye-equivalent concentration is reported as “inactive”.
In the case of `CCOc1ccc2[nH]c(=O)c(C(c3nnnn3CCOC)N3CCOCC3)cc2c1` (configuration not stated), the max dye-equivalent concentration is reported as 720 nM (active).
For `Cc1cc(C)c2c(c1)c(C)cc1nnc(SCC(=O)NCc3ccco3)n12`, the max dye-equivalent concentration was “inactive”.
With `COc1ccc(F)cc1S(=O)(=O)Nc1ccc2c(c1)OCO2` the max dye-equivalent concentration was “inactive”.
In the case of `Cc1ccc(N2CCN(S(=O)(=O)N(C)C)CC2)cc1Cl`, the max dye-equivalent concentration is reported as “inactive”.
With `CCCn1nnc2sc3c(c2c1=O)CCC(C)C3` (configuration not stated) the max dye-equivalent concentration was 33 nM (active).
For `O=C(Oc1ccc(-c2nc(-c3ccccn3)no2)cc1)c1ccccc1`, the max dye-equivalent concentration was “inactive”.
In the case of `O=C(NCc1ccco1)c1nc2ncccn2n1`, the max dye-equivalent concentration is reported as “inactive”.
For `COc1ccccc1N1CCN(C(=O)c2ccc(S(=O)(=O)N3CCCCC3)cc2)CC1`, the max dye-equivalent concentration was “inactive”.
With `O=C(COC(=O)CCC(=O)c1cccs1)NCc1ccco1` the max dye-equivalent concentration was “inactive”.
For `Clc1ccc(C(c2ccc(Cl)cc2)n2cc[n+](C[C@@H](OCc3ccc(Cl)cc3Cl)c3ccc(Cl)cc3Cl)c2)cc1`, the max dye-equivalent concentration was “inactive”.
With `O=S(=O)(c1cccs1)N1CCN(Cc2ccccc2)CC1` the max dye-equivalent concentration was “inactive”.
In the case of `CSc1nc(N)c(C#N)c(-c2ccccc2Cl)c1C#N`, the max dye-equivalent concentration is reported as “inactive”.
For `Oc1c(CN2CCOCC2)ccc(CN2CCOCC2)c1O`, the max dye-equivalent concentration was “inactive”.
For `COc1cc(-c2nnc(Cn3cc(C(F)(F)F)ccc3=O)o2)cc(OC)c1OC`, the max dye-equivalent concentration was “inactive”.
For `COc1ccc(Cn2c(=O)sc3ccccc32)cc1OC`, the max dye-equivalent concentration was “inactive”.
With `O=C(Nc1ccc(NC(=O)c2cccs2)cn1)c1ccco1` the max dye-equivalent concentration was “inactive”.
In the case of `CCOC(=O)c1c(C)[nH]c(C)c1C(=O)CSc1nc(N)cc(N)n1`, the max dye-equivalent concentration is reported as “inactive”.
In the case of `CCOc1cc(S(=O)(=O)NC2CC(C)(C)NC(C)(C)C2)ccc1F`, the max dye-equivalent concentration is reported as “inactive”.
For `COc1ccc(OC)c(NC(=O)CN2CCN(C(=O)c3ccco3)CC2)c1`, the max dye-equivalent concentration was “inactive”.
In the case of `O=C(Oc1cccnc1)c1cc2ccccc2oc1=O`, the max dye-equivalent concentration is reported as 82 nM (active).
With `CCN(Cc1nc2ccccc2c(=O)[nH]1)Cc1cc(=O)oc2cc(C)c(C)cc12` the max dye-equivalent concentration was “inactive”.
In the case of `O=C(O)C1C2C=CC(C2)C1C(=O)N1CCN(CCO)CC1` (configuration not stated), the max dye-equivalent concentration is reported as “inactive”.
For `COc1cc([C@H]2c3cc4c(cc3[C@@H](O[C@@H]3O[C@H]5CO[C@@H](C)O[C@]5(O)C[C@H]3O)[C@@H]3COC(=O)[C@H]23)OCO4)cc(OC)c1O`, the max dye-equivalent concentration was “inactive”.
For `COCCNc1ncnc2ccc(-c3cccnc3)cc12`, the max dye-equivalent concentration was “inactive”.
In the case of `COc1ccc(CNC(=O)c2cc3c(=O)n4ccccc4nc3n(CC3CCCO3)c2=N)cc1` (configuration not stated), the max dye-equivalent concentration is reported as 270 nM (active).
With `COc1ccc(CNc2ncnc3ccc(-c4cccnc4)cc23)c(OC)c1` the max dye-equivalent concentration was “inactive”.
With `CC(C)(C)c1nc(NCC2CCCO2)c2nnn(Cc3ccccc3)c2n1` (configuration not stated) the max dye-equivalent concentration was “inactive”.
For `Cc1nc(Nc2ccc3c(c2)OCCO3)c2nnn(Cc3ccccc3Cl)c2n1`, the max dye-equivalent concentration was 640 nM (active).
For `CC(C)C(NC(=O)OCc1ccccc1)C(=O)OCC(=O)N1C(C)CCCC1C` (configuration not stated), the max dye-equivalent concentration was 37 nM (active).
For `COc1ccc(S(=O)(=O)N2CCN(c3ncnc4c(-c5ccccc5)nsc34)CC2)cc1`, the max dye-equivalent concentration was 88 nM (active).
In the case of `c1ccc(-n2nnnc2N2CCOCC2)cc1`, the max dye-equivalent concentration is reported as “inactive”.
For `O=C(Cn1cnc2c(cnn2-c2ccccc2)c1=O)NCc1ccccc1`, the max dye-equivalent concentration was “inactive”.
With `N#Cc1c2c(c(-c3ccccc3)[nH]c1=O)CCCC2` the max dye-equivalent concentration was 16 nM (active).
For `COc1cccc(Cn2c(=O)c(-c3ccccc3)nc3cnc(OC)nc32)c1`, the max dye-equivalent concentration was “inactive”.
With `CC1(C)Cc2c(C#N)c(SCc3nc4ccccc4[nH]3)nc(N3CCOCC3)c2CO1` the max dye-equivalent concentration was 28 nM (active).
With `COC(=O)c1c(NC(=O)c2cccs2)sc2c1CCCC2` the max dye-equivalent concentration was 90 nM (active).
For `Cn1cnc2c1c(=O)n(Cc1c(Cl)cccc1Cl)c(=O)n2C`, the max dye-equivalent concentration was “inactive”.
In the case of `CCC[C@H]1C(=O)N2C(N(C)C)=Nc3ccc(C)cc3N2C1=O`, the max dye-equivalent concentration is reported as “inactive”.
With `CN(C)C(=O)/N=N\C(=O)N(C)C` the max dye-equivalent concentration was “inactive”.
With `Cc1csc(NC(=O)NC2(C(F)(F)F)Oc3ccccc3O2)n1` the max dye-equivalent concentration was 110 nM (active).
For `COc1cc2c(cc1OC)C(c1ccncc1)CC(=O)N2` (configuration not stated), the max dye-equivalent concentration was “inactive”.
With `CCOC(=O)c1cc(-c2ccc(Cl)s2)nc2c1c(C)nn2C` the max dye-equivalent concentration was 180 nM (active).
In the case of `Cc1cc(N2C(=O)c3ccc(C(=O)NCc4ccccc4)cc3C2=O)no1`, the max dye-equivalent concentration is reported as “inactive”.
With `c1ccc(CNc2ncncc2-c2cccnc2)cc1` the max dye-equivalent concentration was “inactive”.
With `O=c1c2ccccc2oc2nc(C3CCCCC3)n(Cc3ccco3)c(=O)c12` the max dye-equivalent concentration was “inactive”.
In the case of `COc1ccc(CC(=O)Nc2ccc(-c3nnc(-c4ccc(C)cc4)o3)cc2)cc1`, the max dye-equivalent concentration is reported as “inactive”.
In the case of `CN(C(=O)COc1ccccc1)c1nnc(-c2ccncc2)s1`, the max dye-equivalent concentration is reported as “inactive”.
In the case of `CC(C)(C)n1nnc(CCc2nnn(C(C)(C)C)n2)n1`, the max dye-equivalent concentration is reported as “inactive”.
In the case of `CCNC(=O)c1c(O)c2cccc3c2n(c1=O)CC3`, the max dye-equivalent concentration is reported as 17 nM (active).
With `C=CCn1c(N)c(C(=O)OCC(C)C)c2nc3ccccc3nc21` the max dye-equivalent concentration was 3300 nM (active).
In the case of `O=C(CSc1nc(-c2ccco2)cc(C(F)(F)F)n1)N1CCc2ccccc2C1`, the max dye-equivalent concentration is reported as “inactive”.
With `CN1c2ccccc2-c2nc3ccccc3n2C1c1ccco1` (configuration not stated) the max dye-equivalent concentration was 2800 nM (active).
For `COc1ccc(Cc2nnnn2CC(=O)O)cc1`, the max dye-equivalent concentration was “inactive”.
In the case of `CCc1nc(N2CCN(c3nc(C)cc(C)n3)CC2)c2oc3ccccc3c2n1`, the max dye-equivalent concentration is reported as “inactive”.
In the case of `O=C(O)c1cccc(S(=O)(=O)NCCO)c1`, the max dye-equivalent concentration is reported as “inactive”.
